Shown are actives, neighbours in structure and some others; about 2.9% of the full set was active somewhere.
EPAC2 ant val: human EPAC2 antagonism, validation | Q8WZA2 | EPAC2 Rap1B BODIPY-GDP exchange, fluorescence | Potency, µM (titrated, usually from 112 µM), without a hit: at the highest dose activity, negative = inhibition, hits mostly inhibitors | actives 1.7% (n = 16,000) | AID 1645886;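 also: 100% = activation by cAMP agonist control; nearly all actives have a fitted effect of over 40% in size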
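Normalized against a 6.5 mM cAMP agonist control, compounds were tested on 100 nM EPAC2 exchanging Rap1B-bound BODIPY-GDP (250 nM) for 50 uM GDP. Fluorescence drop (ex 480, em 540 nm) was tracked at room temperature over 30 min at 5-min intervals.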
EPAC1 ag val: validation of human EPAC1 agonists; AID 1645883; EPAC1 Rap1b BODIPY-GDP exchange, fluorescence; O95398; actives 1% (n = 16,000); Potency, µM, without a hit: max response, positive = active, hits mostly activators; also: nearly all actives have a fitted effect of over 70% in size
Numbers without * were called inactive; ? = inconclusive; ! = repeats disagree; [ ] = another dose, or the depositor's remark. Calls follow the shape of the dose curve; as a rule, active = well fitted curve in the direction sought with a large enough effect; inconclusive = small, poorly fitted or top-dose-only effect, or another doubt; inactive = no such curve, though single readings can be large; an effect the other way counts as inactive or inconclusive. Unless noted, % is scaled to controls: 0 for no effect and ±100 for the full control effect; potency is read from the fitted curve at half-maximal effect.

SMILES	EPAC2 ant val	EPAC1 ag val
Cc1nc2sccn2c1CN1CCOc2ccc(CN3C[C@@H](C)O[C@@H](C)C3)cc2C1	-2%	-12%
COc1cc(-c2coc3cc(O[C@H]4OC(CO)C(O)C(O)C4O)c(OC)c(O)c3c2=O)cc(O)c1OC (stereo partly drawn)	-7%	20%
CNC(C)CCC=C(C)C (stereo not drawn)	5%	-14%
CCC(=O)O[C@H]1CC[C@H]2[C@@H]3CCc4cc(O)ccc4[C@H]3CC[C@]12C	50µM*	-160%
Cn1cc(-c2nc3cnc(N4CCOCC4)nc3n(CCC#N)c2=O)c2ccccc21	12%	112µM*
Nc1ncnc2c1nc(Br)n2[C@H]1O[C@H]2COP(=O)(O)O[C@H]2[C@@H]1O	3.5µM*	1.1µM*
C=Nc1ccc(/C=C/c2ccnc3ccccc23)cc1	28%	100µM*
CCOC(=O)C1=C(COCCN)NC(C)=C(C(=O)OC)C1c1ccccc1Cl (stereo not drawn)	-4%	1%
COc1cccc(Cn2c(=O)c(-c3cn(C)c4ccccc34)nc3cnc(N4CCNCC4)nc32)c1	79µM*	?
CN(C)c1ccc(C(=C2C=CC(=[N+](C)C)C=C2)c2c(O)c(S(=O)(=O)[O-])cc3cc(S(=O)(=O)O)ccc23)cc1	56µM*	-36%
Cc1cc(C(=O)NCc2nnc3n2CCN(Cc2ccc4c(c2)Cc2ccccc2-4)CC3)c(C)o1	?	-15%
CN(C)c1ccc(/C=C/c2ccnc3c2ccc2ccccc23)cc1	33%	?
O=C(C[n+]1cccc2cc(Cl)ccc21)c1ccc(I)cc1	-10%	7%
FC(F)(F)C(Cl)Br (stereo not drawn)	-19%	-43%
COc1cccc(Nc2ncc3nc(-c4cccs4)c(=O)n(Cc4cccs4)c3n2)c1	4%	?
COC(=O)C1=C(C)NC(COC(N)=O)=C(C(=O)OC(C)C)C1c1cccc(Cl)c1Cl (stereo not drawn)	50µM*	?
O.O.O.O.O.O.O.O=S(=O)([O-])[O-].[Co+2]	50µM*	-32%
COc1cc(C(=O)NS(=O)(=O)c2ccccc2C)ccc1Cc1cn(C)c2ccc(NC(=O)OC3CCCC3)cc12	79µM*	4%
O=C(Nc1ccc(S(=O)(=O)N2CCOCC2)cc1)c1cc(Cl)ccc1NS(=O)(=O)c1ccc(Cl)s1	?	-2%
CCC(=O)O[C@H]1[C@H](O[C@@H]2[C@@H](C)[C@H](O[C@H]3C[C@@](C)(OC)[C@@H](O)[C@H](C)O3)[C@@H](C)C(=O)O[C@H](CC)[C@@](C)(O)[C@H](O)[C@@H](C)C(=O)[C@H](C)C[C@@]2(C)O)O[C@H](C)C[C@@H]1N(C)C	32µM*	-70%
COC(=O)c1c(C)[nH]c(C)c1C(=O)c1ccccc1Cc1ccccc1	79µM*!	4%
Fc1ccc(N2CCN(Cc3ccc4c(c3)CN(Cc3cccn3-c3cccnc3)CCO4)CC2)cc1	-20%	0%
COc1ccc(C(=O)N2CCC3(CCN(Cc4cc(C(F)(F)F)cc(C(F)(F)F)c4)CC3)CC2)cc1	28µM*	-80%
COc1cccc(Cn2c(=O)c(-c3cn(C)c4ccccc34)nc3cnc(N4CCOCC4)nc32)c1	14%	0%
CCC(Oc1ccccc1)C(=O)N[C@@H]1C(=O)N2[C@@H]1SC(C)(C)[C@@H]2C(=O)O (stereo partly drawn)	5%	-20%
SMILES	EPAC2 ant val	EPAC1 ag val
COC(=O)Nc1nc2ccc(C(=O)c3ccccc3)cc2[nH]1	-11%[56.6 µM]	-26%
Nc1cc(N)cc(N)c1	56µM*	10%
CN(C)c1ccc(/C=C/c2ccnc3c(-c4ccccc4)cccc23)cc1	-16%	?
CN1CCN(c2ncc3nc(-c4cn(C)c5ccccc45)c(=O)n(CCc4ccccc4)c3n2)CC1	-25%	-7%
CN(C)c1ccc(/C=C/c2ccnc3ccccc23)cc1Cl	?	13%
CCO[C@H]1[C@H](NC(=O)c2cccnc2)c2ccccc2C12CCN(C(=O)c1ccoc1)CC2	0%	-7%
Cc1cc(-c2ccc(N=Nc3c(S(=O)(=O)O)cc4cc(S(=O)(=O)O)cc(N)c4c3O)c(C)c2)ccc1N=Nc1c(S(=O)(=O)O)cc2cc(S(=O)(=O)O)cc(N)c2c1O	50µM*	-31%
Cc1nc(NCc2c(C)nn(C)c2Cl)sc1-c1ccn(CC2COc3ccccc3O2)n1 (stereo not drawn)	?	6%
COCCn1c(=O)c(-c2cn(C)c3ccccc23)nc2cnc(N3CCOCC3)nc21	-10%	-20%
CC[C@@]1([C@@H]2O[C@@H]([C@H]3O[C@@](O)(CO)[C@H](C)C[C@@H]3C)C[C@@H]2C)CC[C@H]([C@]2(C)CC[C@]3(C[C@H](O)[C@@H](C)[C@@H]([C@@H](C)[C@@H](OC)[C@H](C)C(=O)O)O3)O2)O1 (stereo in doubt)	-12%	-29%
CC(=O)OC1c2c(ccc3ccc(=O)oc23)OC(C)(C)C1OC(=O)CC(C)C (stereo not drawn)	40µM*	-113%
COC(=O)C1=C(C)NC(C)=C(C(=O)OCC(C)=O)C1c1ccccc1[N+](=O)[O-] (stereo not drawn)	-8%	9%
COCCOC(=O)C1=C(C)NC(C)=C(C(=O)OC(C)C)C1c1cccc([N+](=O)[O-])c1 (stereo not drawn)	?	4%
NCCCC[C@H](NC(=O)[C@@H]1CCCN1C(=O)[C@@H]1CSSC[C@H](N)C(=O)N[C@@H](Cc2ccc(O)cc2)C(=O)N[C@@H](Cc2ccccc2)C(=O)N[C@@H](CCC(N)=O)C(=O)N[C@@H](CC(N)=O)C(=O)N1)C(=O)NCC(N)=O	-12%	-5%
CCCCCCCC[N+](C)(C)CCCCCCCC	4%	20%
CCC(C)(C)C(=O)O[C@@H]1C[C@@H](C)C=C2C=C[C@H](C)[C@H](CC[C@@H]3C[C@@H](O)CC(=O)O3)[C@H]21	50µM*	-43%
CC(=O)C[C@H]1c2cc(C(F)(F)F)ccc2S(=O)(=O)N1Cc1ccccc1	?	22%
Cc1cc(NC(=O)Nc2ccc3c(ccn3C)c2)sn1	?	2%
O=C(Nc1ccc(/C=C/c2ccc(NC(=O)c3cc(S(=O)(=O)O)c4cccnc4c3O)cc2S(=O)(=O)O)c(S(=O)(=O)O)c1)c1cc(S(=O)(=O)O)c2cccnc2c1O	22µM*	?
C=CC(C1=CC(=O)C(OC)=CC1=O)c1ccccc1 (stereo not drawn)	35µM*	18%
[N-]=[N+]=NC[C@H](Cc1ccccc1)N1CC[C@@H](O)CCC1=O	-5%	12%
COc1cccc(Cn2c(=O)c(CCc3ccccc3)nc3cnc(N4CCN(C)CC4)nc32)c1	-3%	112µM*
S=C(S)O[C@@H]1C[C@@H]2C[C@H]1[C@@H]1CCC[C@H]21	50µM*	-2%
CCCCCCCCCCCCCCCC(=O)OC[C@H](O)[C@H]1OC(=O)C(O)=C1O	27%	-3%
Nc1ncnc2c1nc(Cl)n2C1OC(CO)C(O)C1O (stereo not drawn)	-4%	18%
SMILES	EPAC2 ant val	EPAC1 ag val
O=S(=O)(O)c1cc(I)c(O)c2ncccc12	18%	13%
CC[C@H]1OC(=O)[C@H](C)[C@@H](O[C@H]2C[C@@](C)(OC)[C@@H](O)[C@H](C)O2)[C@H](C)[C@@H](O[C@@H]2O[C@H](C)C[C@H](N(C)C)[C@H]2O)[C@](C)(O)C[C@@H](C)/C(=N\OCOCCOC)[C@H](C)[C@@H](O)[C@]1(C)O	17%[56.6 µM]	-27%
CCC1(C2CCN(Cc3ccc(C)s3)CC2)NC(=O)N(CC2COc3ccccc3O2)C1=O (stereo not drawn)	?	-12%
O=C1OC2(c3ccc(O)cc3Oc3cc(O)ccc32)c2ccccc21	41%	?
CC[C@H]1OC(=O)[C@H](C)[C@@H](O[C@H]2C[C@@](C)(OC)[C@@H](O)[C@H](C)O2)[C@H](C)[C@@H](O[C@@H]2O[C@H](C)C[C@H](N(C)C)[C@H]2O)[C@](C)(O)C[C@@H](C)[C@@H]2N[C@@H](COCCOC)O[C@@H]([C@H]2C)[C@]1(C)O	15%	-30%
Cc1nc2ccccc2nc1CN1CCOc2ccc(C3(O)CCN(c4ccccc4F)CC3)cc2C1	-15%	0%
Cc1occc1C(=O)Nc1cccc(-c2nc(CNC(=O)c3cccc(C#CC(C)(C)O)c3)c(C)o2)c1	-18%	-5%
